# In all, about 66,000 compounds went through this assay and about 960 (1.5%) showed an effect of 50% or more. For the sample, strong results were picked, then their nearest neighbours and some compounds at random.
# Tested on: Trypanosoma brucei
# Test: Trypanosoma brucei 72 hour study
# Assay type: functional, organism-based
# Set-up: scale not given: in the data most compounds retested in dose-response had high values
smiles,measurement,setting,value
CC(C)n1c(=O)c2ccccc2n(CCCN(C)C)c1=O.Cl,Percent Effect,"30 µM, 30.03 µM",2.697%
COCC(=O)Nc1ccnn1-c1ccc(Cl)cc1,Percent Effect,"30.3 µM, […]",12.6%
Cc1ncc2c(n1)C1(CCN(C(=O)C(C)C)CC1)OCC2.Cl,Percent Effect,"30.3 µM, […]",-4.848%
O=C(Cn1ccc2sccc2c1=O)NCc1ccccc1F,Percent Effect,"30 µM, 30.03 µM",1.93%
Clc1cc(NCc2ccncc2)nc2[nH]ccc12,Percent Effect,"30 µM, 30.03 µM",-24.9%
COc1ccccc1CCNC(=O)C1CCC(Cn2cnnn2)CC1 (centres undefined),Percent Effect,"30 µM, 30.03 µM",-33.08%
O=C(NCCc1ccccc1)C1CCC(Cn2cnnn2)CC1 (centres undefined),Percent Effect,"30 µM, 30.03 µM",56%
COc1ccc(CCNC(=O)C2CCC(Cn3cnnn3)CC2)cc1 (centres undefined),Percent Effect,"30 µM, 30.03 µM",42.94%
Cl.Clc1ccccc1CN1CCc2nc(C3CCNCC3)ncc2C1,Percent Effect,"30.3 µM, […]",9.906%
O=C(NCCCOCC1CC1)Nc1ccc(-n2cncn2)c(F)c1,Percent Effect,10 µM,-25.61%
CC(C)NC(=O)[C@@H](NC(=O)N1CCN(c2ccc(Cl)cc2)CC1)C(C)C,Percent Effect,"30 µM, 30.03 µM",72.09%
CC(=O)c1ccc(N2CCN(C(=O)NC(C)c3ccc(C)o3)CC2)cc1 (centres undefined),Percent Effect,"30 µM, 30.03 µM",19.85%
CC(C)[C@H](NC(=O)N1CCN(c2ccc(Cl)cc2)CC1)C(=O)NC1CC1,Percent Effect,"30 µM, 30.03 µM",-23.38%
CC(C)NC(=O)[C@H](C)NC(=O)N1CCN(c2ccc(Cl)cc2)CC1,Percent Effect,"30 µM, 30.03 µM",36.61%
CC(C)C(NC(=O)N1CCN(c2ccc(Cl)cc2)CC1)C(=O)NC1CC1 (centres undefined),Percent Effect,"30 µM, 30.03 µM",53.99%
CC(C)NC(=O)C(NC(=O)N1CCN(c2ccc(Cl)cc2)CC1)C(C)C (centres undefined),Percent Effect,"30 µM, 30.03 µM",55.67%
CN(C(=O)NC1CC1)C1CCN(c2ccc(Cl)cc2)CC1,Percent Effect,"30 µM, 30.03 µM",-50.01%
Cn1cc(NC(=O)CNC(=O)N2CCN(c3ccc(Cl)cc3)CC2)cn1,Percent Effect,"30.3 µM, […]",4.499%
CNS(=O)(=O)c1ccccc1N1CCN(C(=O)NC(C)C)CC1,Percent Effect,"30 µM, 30.03 µM",-6.64%
CC(C)NC(=O)C(C)NC(=O)N1CCN(c2ccc(Cl)cc2)CC1 (centres undefined),Percent Effect,"30 µM, 30.03 µM",51.3%
C[C@H](NC(=O)N1CCN(c2ccc(Cl)cc2)CC1)C(=O)N1CCSCC1,Percent Effect,"30 µM, 30.03 µM",-37.38%
CC(NC(=O)N1CCN(c2ccc(Cl)cc2)CC1)C(=O)N1CCSCC1 (centres undefined),Percent Effect,"30 µM, 30.03 µM",25.8%
Cc1nc(Nc2ncccn2)cc(C2CCCN2CC(C)C)n1 (centres undefined),Percent Effect,"30 µM, 30.03 µM",-16.62%
COc1ccc(C)cc1CN(Cc1ncc(C)o1)C1CCN(C)C1 (centres undefined),Percent Effect,"30 µM, 30.03 µM",-50.91%
CCSc1cncc(N2CCC(C(=O)NC(C)C(C)C)CC2)n1 (centres undefined),Percent Effect,"30.3 µM, […]",8.608%
COC(=O)[C@H](CCSC)NC(=O)Cc1c(C)nn(-c2ccccc2)c1C,Percent Effect,"30 µM, 30.03 µM",101%
CCc1ccc(S(=O)(=O)N2Cc3c(CN(C)C)nn(C)c3C2)cc1.O=C(O)C(F)(F)F,Percent Effect,"30.3 µM, […]",-1.293%
COCCn1cc(NC(=O)NCC2CCN(c3ccccc3)C2)cn1 (centres undefined),Percent Effect,"30 µM, 30.03 µM",-68.77%
CSc1ccc(CN2CCCC3(CNC(=O)c4ccccc4O3)C2)cc1 (centres undefined),Percent Effect,"30.3 µM, […]",60.61%
O=C(O)CC(O)(CC(=O)O)C(=O)O.OCCN(Cc1ccncc1)CC1(c2ccc(Cl)cc2)CCCC1,Percent Effect,"30.3 µM, […]",12.41%
CN(Cc1cccnc1)C1CC2(CCN(c3ncccn3)CC2)C1.O=C(O)C(F)(F)F.O=C(O)C(F)(F)F,Percent Effect,"30.3 µM, […]",-50.17%
CCn1ncc2c1C(COCC1CC1)CN(C(=O)c1ccncn1)C2.O=C(O)C(F)(F)F (centres undefined),Percent Effect,"30 µM, 30.03 µM",-0.6882%
CO[C@H]1CN(C(C)C)C[C@@H]1NC(=O)Nc1ccc(C(F)(F)F)cc1,Percent Effect,"30 µM, 30.03 µM",82.01%
Cn1ncc(-c2cc(-c3cccc(O)c3)nc(N)c2C#N)c1C1CC1,Percent Effect,"30.3 µM, […]",47.44%
COc1ncc(CN(CCCN2CCOCC2)Cc2ccc(C)o2)cn1.O=C(O)CC(O)(CC(=O)O)C(=O)O,Percent Effect,"30.3 µM, […]",-12.51%
COc1ccc(N2CCN(C(=O)[C@H]3[C@@H]4CNC[C@@H]43)CC2(C)C)cc1,Percent Effect,"30 µM, 30.03 µM",-58.92%
COc1cccc([C@@]2(O)CC[C@@H]3CN(C(=O)c4ccn(C)n4)C[C@@H]32)c1,Percent Effect,"30.3 µM, […]",1.75%
CN(C)CCn1ccc2cc(NC(=O)NCc3ncnn3C)ccc21,Percent Effect,"30.3 µM, […]",-3.411%
Br.Cc1ccc(N(CC(=O)c2ccc(Br)cc2)C2=NCCCCC2)cc1,Percent Effect,"30 µM, 30.03 µM",102.1%
CNCc1ccc([C@@H]2CN(C)C[C@H]2C(N)=O)cc1.Cl,Percent Effect,"30.3 µM, […]",-7.095%
O=C1NCC2(CCCN(Cc3ccc(Cl)s3)C2)Oc2ccccc21 (centres undefined),Percent Effect,"30 µM, 30.03 µM",12.52%
O=C(Nc1ccncc1)NC1CCN(c2ccccc2OC(F)F)C1 (centres undefined),Percent Effect,"30 µM, 30.03 µM",57.33%
CCn1ccnc1CN1CCCC1C(=O)Nc1nccs1 (centres undefined),Percent Effect,"30.3 µM, […]",4.608%
CCn1ccnc1C1CCN(Cc2cccc(C)n2)CC1,Percent Effect,"30 µM, 30.03 µM",-34.54%
COCCNc1ccc(CC2CCCNC2)cn1.Cl (centres undefined),Percent Effect,"30.3 µM, […]",0.7781%
CNc1cc(C)nc(N2C[C@H](NC(=O)C3CCOCC3)[C@@H](C3CC3)C2)n1,Percent Effect,"30 µM, 30.03 µM",-23.63%
CC(C)Nc1cc(-c2c[nH]nc2C2CCN(C(=O)C3CCC3)C2)ccn1 (centres undefined),Percent Effect,"30.3 µM, […]",100.4%
COCc1cc(CNC(=O)c2cc(NC(C)=O)ccc2Cl)n[nH]1,Percent Effect,"30 µM, 30.03 µM",-15.93%
Cc1cc(-c2cnc(NCc3cccnc3)nc2C(C)(C)C)on1,Percent Effect,"30 µM, 30.03 µM",25.28%
CC(C)n1c(=O)nc2n1C(=O)N(c1ccccc1)C2,Percent Effect,"30 µM, 30.03 µM",14.82%
Cn1ncc2c1CCCC2NCc1cccc(OC2CCCC2)c1 (centres undefined),Percent Effect,"30.3 µM, […]",65.11%
CC(C)C1CC(=O)Nc2c1cnn2Cc1ccco1 (centres undefined),Percent Effect,"30 µM, 30.03 µM",5.524%
Cc1ccc(N2CCc3c(CN(C)Cc4ccco4)cncc3C2)nn1.Cl.Cl,Percent Effect,"30.3 µM, […]",-4.486%
Cc1noc([C@@H]2CC[C@@H]3[C@@H](CCN3c3nnc(C)s3)O2)n1.O=C(O)C(F)(F)F,Percent Effect,"30.3 µM, […]",-92.4%
CC1=C[C@@H](CN2CCOCC2)[C@H](C(C)C)C[C@H]1Cc1nnc(C)o1,Percent Effect,"30 µM, 30.03 µM",60.87%
CSc1nccc(N2CCC3(CCCN(Cc4cccc(C)c4)C3)C2)n1 (centres undefined),Percent Effect,"30.3 µM, […]",99.66%
CCN(Cc1c(F)cccc1Cl)c1cc(C2CCNCC2)nc(C)n1,Percent Effect,"30 µM, 30.03 µM",88.22%
CCN(Cc1ccc(C(C)=O)cc1)CC1CCOCC1,Percent Effect,"30 µM, 30.03 µM",98.5%
CN(C)C[C@@H]1C[C@@H]2CN(C(=O)c3ccoc3)CC[C@@H]2N1CC1CC1.O=C(O)C(F)(F)F,Percent Effect,"30.3 µM, […]",-22.29%
O=C(Cn1c(=O)oc2ccccc21)NCC1(O)CCc2ccccc2C1 (centres undefined),Percent Effect,"30 µM, 30.03 µM",-11.94%
CNC(=O)[C@@]12CCO[C@@H]1CCN(Cc1ccc3c(c1)OCO3)C2.O=C(O)C(F)(F)F,Percent Effect,"30.3 µM, […]",-39.27%
O=C(CC1CCCC1)N1C[C@H](OCc2ccncc2)[C@H]2OCCC[C@H]21.O=C(O)C(F)(F)F,Percent Effect,"30 µM, 30.03 µM",-16.6%
COc1cc(OC)c(C2Nc3cc(Cl)ccc3C3=NCCN32)cc1OC (centres undefined),Percent Effect,"30 µM, 30.03 µM",4.882%
Cc1ccc(CNC2CCCc3c2cnn3Cc2ccccc2)s1.Cl (centres undefined),Percent Effect,"30.3 µM, […]",15.28%
CCC(CN1CCCC1)n1cncc1-c1cnn(-c2ccccc2)c1.Cl (centres undefined),Percent Effect,"30.3 µM, […]",-6.567%
O=C(CN1CCCCC1)N1CCC(c2cc(=O)n3c(n2)CCCCC3)C1.O=C(O)CC(O)(CC(=O)O)C(=O)O (centres undefined),Percent Effect,"30.3 µM, […]",-11%
Cc1cnc2n(c1=O)CC(C(=O)Nc1ccon1)CS2 (centres undefined),Percent Effect,"30 µM, 30.03 µM",-0.7773%
O=C(NCc1ccccc1-n1cccn1)C1CC2(CCNCC2)CN1 (centres undefined),Percent Effect,"30 µM, 30.03 µM",40.65%
CCN1CCCC(O)(c2nc(C)c(CCOc3ccccc3Cl)s2)CC1 (centres undefined),Percent Effect,"30.3 µM, […]",33.23%
COc1cccc(-c2noc(C3CCN(Cc4cn(C)nc4C)C3)n2)c1 (centres undefined),Percent Effect,"30 µM, 30.03 µM",63.09%
CCC(NC(=O)C1CCN(S(C)(=O)=O)CC1)c1ccc(C)c(C)c1 (centres undefined),Percent Effect,"30 µM, 30.03 µM",-5.711%
Cc1cc(C)c(-n2cccn2)c(CN2CCOCC(CN(C)C)C2)c1 (centres undefined),Percent Effect,"30.3 µM, […]",-14.72%
Cc1cnc(N)c(C(=O)C2CCN(C(=O)c3ccccc3F)CC2)c1,Percent Effect,"30 µM, 30.03 µM",31.22%
CCCNC(=O)c1nn(CC)cc1NC(=O)c1c(C)nn(C)c1C,Percent Effect,"30.3 µM, […]",45.33%
CN(Cc1ccco1)C1COC2(CCN(Cc3nccs3)CC2)C1.O=C(O)C(F)(F)F.O=C(O)C(F)(F)F (centres undefined),Percent Effect,"30.3 µM, […]",-7.244%
COCCN1CCC(CNC(=O)C2(c3ccccc3)CCOCC2)C1 (centres undefined),Percent Effect,"30.3 µM, […]",-10.94%
Cc1noc(C)c1C(=O)N1CC[C@]2(C[C@@H](OCc3cccnc3)CO2)C1.O=C(O)C(F)(F)F,Percent Effect,"30.3 µM, […]",-230.9%
COc1ccccc1OCCNS(=O)(=O)N1CCOCC1,Percent Effect,"30 µM, 30.03 µM",-16.37%
O=C(NCCSCc1ccc(Br)s1)C1CCCN(c2cnccn2)C1 (centres undefined),Percent Effect,"30 µM, 30.03 µM",-0.7253%
O=C(NCCSCc1ccc(Br)s1)C1CCCN(C(=O)c2cccs2)C1 (centres undefined),Percent Effect,"30 µM, 30.03 µM",59.17%
O=C(NCCSCc1cccs1)C1CCCN(C(=O)N2CCCC2)C1 (centres undefined),Percent Effect,"30 µM, 30.03 µM",-13.33%
COc1ccc(OCC(=O)NS(=O)(=O)c2ccc(Br)s2)cc1,Percent Effect,10 µM,-20.86%
Cc1ccc2c(n1)N(Cc1ccncc1)CCN(S(C)(=O)=O)C2.O=C(O)C(F)(F)F.O=C(O)C(F)(F)F,Percent Effect,"30 µM, 30.03 µM",-12.2%
COCCn1cc2c(n1)C(CNCc1ccsc1)OCC2.O=C(O)C(F)(F)F (centres undefined),Percent Effect,"30.3 µM, […]",-36.05%
CN(C)c1nc(N)nc(CN2CCCC2c2cccs2)n1 (centres undefined),Percent Effect,"30 µM, 30.03 µM",-6.91%
CCOCc1ccc(CNC2=NCCCN2)cc1.I,Percent Effect,"30.3 µM, […]",-5.411%
CSCCC(NC(N)=O)C(=O)NCc1c(C)nn(-c2ccccc2)c1C (centres undefined),Percent Effect,"30 µM, 30.03 µM",-20.96%
CN1CCC2(CC1)CN(C(=O)c1cnccn1)Cc1ccccc12.O=C(O)C(F)(F)F,Percent Effect,"30 µM, 30.03 µM",-7.96%
O=C(c1cc2ccccc2[nH]1)N1CCC(Nc2cccnn2)CC1,Percent Effect,"30.3 µM, […]",-25.8%
COc1ccc(C2Nc3cc(Cl)ccc3C3=NCCN32)cc1O (centres undefined),Percent Effect,"30.3 µM, […]",12.75%
Cn1cc(C2CCCN2C(=O)c2cnc(C3CC3)s2)cn1 (centres undefined),Percent Effect,"30 µM, 30.03 µM",-42.9%
C/N=C1\c2cc3cc(OC)ccc3n2CCN1Cc1ccccc1.O=C(O)C(F)(F)F,Percent Effect,"30 µM, 30.03 µM",28.46%
FC(F)(F)c1cccc(OC2CCN(Cc3ncc[nH]3)CC2)c1,Percent Effect,"30 µM, 30.03 µM",-13.87%
CC[C@H](C)[C@H](N)C(=O)N1CC(=O)c2sc(NCc3ccccc3)nc2C1,Percent Effect,"30.3 µM, […]",35.54%
CC(C)(N)C(=O)N1CCC(c2nccnc2Oc2cccc(F)c2)CC1,Percent Effect,"30.3 µM, […]",6.584%
CN(CCc1ccccn1)C(=O)c1cccs1.Cl,Percent Effect,"30 µM, 30.03 µM",-41.89%
CN(C)S(=O)(=O)N1CCC2(COCc3cnc(NCC4CC4)nc32)C1 (centres undefined),Percent Effect,"30 µM, 30.03 µM",-49.38%
Cc1ccc(-c2cc(C(F)(F)F)nc(N3CCOCC3)n2)s1,Percent Effect,"30 µM, 30.03 µM",-24.17%
Cc1cc(-c2cnc(NCc3ccccn3)nc2C(C)C)on1,Percent Effect,"30.3 µM, […]",94.64%
